Here are results for 40 compounds from PubChem BioAssay (NCATS).

Inconclusive results are not listed. Entries that show only a call come without a potency. Active and inactive are the calls of the source. The call rests on the fitted dose curve; in most records, active means well fitted inhibition curve with a large enough effect; inconclusive means small, poorly fitted or top-dose-only effect, or effect the other way; inactive means flat fitted curve, though single readings scatter.
Potency means the concentration at half of the fitted maximal effect.

The nature of the assay: qHTS for Inhibitors of Plasmodium falciparum (CP250) proliferation (AID 504320). The conditions noted are these: P. falciparum CP250 in erythrocytes, SYBR Green DNA, 72 h; series mostly up to 6.7 µM. From the text: Plasmodium falciparum is a virulent malarial parasite that kills 1-2 million people worldwide each year. Malaria not only inflicts tremendous suffering and morbidity on the human population, but has dramatically influenced the course of civilization with profound sociological and economic implications (Shah, S. 2010). Transmitted by mosquitoes, the sporozoite form of the parasite enters the blood stream to infect hepatocytes, where they become merozoites that infect red blood cells (erythrocytes). Within erythrocytes, merozoites begin a […] cycle of growth and division, after which the parasite is released to infect new red blood cells. Gametocytes, which form within erythrocytes as well, circulate in the bloodstream and are ingested by the mosquito, thereby completing the life cycle (see CDC website). To profile malarial lines for differential chemical responses and to identify inhibitors of malarial growth, an assay that measures P. falciparum growth and replication within erythrocytes was employed. This assay uses a DNA binding fluorescent dye (SYBR Green) to detect parasite DNA following cell lysis. Because mature erythrocytes lack DNA, only Plasmodium-derived DNA is detected. The P. falciparum line cp250, derived from a malarial isolate from Cambodia, (Mu, J., et al. 2010) was added to the panel of lines, Dd2, HB3, 7G8 and GB4 in this study. Laboratory of Assay Development and Screening Technology [ADST] and NIH Chemical Genomics Center [NCGC] Boston University, Chemistry Department, Center for Chemical Methodology and Library Development [CMLD-BU] NIH National Institute of Allergy and Infectious Diseases [NIAID]
ADST Assay Protocol Summary: The 1536-well SYBR Green viability assay was based on the method of Bennett et al (2004) and described previously in 1536-well format (Yuan J., et al. 2009). For screening 3 ul culture medium was dispensed into 1536 well black clear bottom plates (Aurora Biotechnologies) using a Multidrop Combi (Thermo Fisher Scientific Inc.), 23 nL compounds in DMSO were added by a pin transfer (Cleveland, P.H. and Koutz, P.J, 2005) using a pin tool-based delivery system (Kalypsys), and 5 ul of erythrocytes infected with P. falciparum one of five lines (cp250, Dd2, HB3, 7G8 or GB4, 0.3% parasitemia, 2.5% hematocrit final concentration) were added. The plates were incubated at 37C in a humidified incubator in 5% CO2 for 72 h, and 2 ul lysis buffer (20 mM Tris HCl, 10 mM EDTA, 0.16% saponin, 1.6% triton X, 10X SYBR Green I (supplied as 10,000X final concentration by Invitrogen) was added to each well. The plates were mixed for 25 sec with gentle shaking and incubated overnight at room temperature in the dark. The following morning, fluorescence intensity at 485(14) nm excitation and 535(25) nm emission wavelengths was measured on an EnVision (Perkin Elmer) plate reader. Plate reads were normalized relative to the control inhibitor (0.29 uM artemisinin) and vehicle (DMSO) wells present on each plate and then corrected by an algorithm using vehicle-only control plates at the beginning and end of the compound plate stack. References Shah, S. (2010). The Fever: how malaria has ruled humankind for 500,000 years. New York, Sarah Crichton Books. CDC web site, http://www.cdc.gov/malaria/about/biology/index.html Mu, J., Myers, R.A., Jiang, H., Liu, S., Ricklefs, S., Waisberg, M., Chotivanich, K., Wilairatana, P., Krudsood, S., White, N.J., et Plasmodium falciparum genome-wide scans for positive selection, recombination hot spots and resistance to antimalarial drugs Nature Genetics 2010, 42, pp 268-271 Bennett TN, Paguio, M., Gligorijevic, B., Seudieu, C., Kosar, A. D., Davidson, E., and Roepe, P. D. Novel, rapid, and inexpensive cell-based quantification of antimalarial drug efficacy Antimicrobial Agents Chemother. 2004, 48(5): pp 1807-10 Yuan J, Johnson RL, Huang RL, Wichterman J, Jiang HY, Hayton K, Fidock DA, Wellems TE, Inglese J, Austin CP, Su XZ. […]
Background: Quantitative high-throughput screening tests each substance at several concentrations.
For `CCC(=O)N1C2=C(c3ccccc3[C@@H]1CC(=O)Nc1ccc3ccccc3c1)[C@@H]1C(=O)N(c3ccccc3)C(=O)[C@@H]1[C@H](C)C2`, the Potency entry was “inactive”. The entry for `CC1(C)O[C@@H]2[C@@H](O1)C(c1ccccc1)(c1ccccc1)OP(=O)(O)OC2(c1ccccc1)c1ccccc1` is “inactive”; for `CC1(OC(=O)CCc2ccccc2)C(=O)C=C2C=C(c3ccc(C#N)cc3)N(c3ccccc3)C=C2C1=O` (stereo not given) it is “inactive”. Under `C=CCN1c2ccccc2[C@]23C[C@@H](C(=O)OC)N(C(=O)C4CCC4)C2=NC(C(=O)OC)=C(C(=O)OC)[C@H]13` stands “inactive”. Under `COc1ccc(-c2nc3c(c4c2C[C@H](c2ccccc2)OC4)CN(S(=O)(=O)c2ccc(C#N)cc2)CC3)c(C)c1` stands “inactive”; under `CCCCC1=CC2=CC(=O)C(C)(OC(=O)CC)C(=O)C2=CN1C1CCCC1` (stereo not given), “inactive”. As for `COC(=O)C1=C(C(=O)OC)[C@@H]2N(Cc3ccccc3)c3ccccc3[C@@]23C[C@@H](C(=O)OC)N(S(=O)(=O)c2ccc(Br)cc2)C3=N1`, the Potency was 1.69 µM (active). The entry for `C=C(C)C(=O)c1ccc2c(c1)OCO2` is “inactive”; for `CC(C)CN1C=C2C(=O)C(C)(OC(=O)CCc3ccccc3)C(=O)C=C2C=C1c1ccc(C#N)cc1` (stereo not given) it is “inactive”; for `COC(=O)CCC(=O)OC1(C)C(=O)C2=CN(c3ccc(OC)cc3)C(c3ccc(OC)cc3)=CC2=C(Br)C1=O` (stereo not given) it is “inactive”. The entry for `COC(=O)C1=C(C(=O)OC)[C@@H]2N(Cc3ccccc3)c3ccccc3[C@@]23C[C@@H](C(=O)OC)N(C(=O)CC(C)C)C3=N1` is “inactive”; for `COC(=O)C[C@H]1c2ccccc2[C@H]2C(=C[C@@H](C)[C@H]3C(=O)N(O)C(=O)[C@H]32)N1C(=O)OC` it is “inactive”. Under `CC#CCN1c2ccccc2[C@]23C[C@@H](C(=O)OC)N(S(=O)(=O)c4ccc(C#N)cc4)C2=NC(C(=O)OC)=C(C(=O)OC)[C@H]13` stands “inactive”. In the case of `COC(=O)c1ccccc1S(=O)(=O)N1CCc2nc(-c3ccc(OC)cc3C)c3c(c2C1)CO[C@@H](c1ccccc1)C3`, the Potency entry was “inactive”. Under `COC(=O)C1=C(C(=O)OC)[C@@H]2N(C)c3ccc(OC)cc3[C@@]23C[C@@H](C(=O)OC)N(C(=O)CC(C)C)C3=N1` stands “inactive”; under `COC(=O)C(C(=O)OC)[C@@H]1c2ccccc2[C@H]2C(=C[C@@H](C)[C@H]3C(=O)N(c4ccccc4)C(=O)[C@H]32)N1C(=O)OC`, “inactive”. With `COC(=O)C1=C(C(=O)OC)[C@@H]2Nc3ccccc3[C@@]23C[C@@H](C(=O)OC)N=C3N1`, the Potency result is “inactive”. On to `C=CCN1C=C2C(=O)C(C)(OC(=O)CCC(=O)OC)C(=O)C(Br)=C2C=C1c1ccc(OC)cc1` (stereo not given), for which the Potency result was “inactive”. The entry for `COC(=O)CCC(=O)OC1(C)C(=O)C2=CN(Cc3ccco3)C(c3ccc(OC)cc3)=CC2=C(Br)C1=O` (stereo not given) is “inactive”.

Take `COC(=O)C1=C(C(=O)OC)[C@@H]2Nc3ccccc3[C@@]23C[C@@H](C(=O)OC)N(C(=O)c2cccs2)C3=N1`: the Potency result is “inactive”. For the compound `CCCCS(=O)(=O)N1CCc2nc(-c3ccc(OC)cc3C)c3c(c2C1)CO[C@@H](c1ccccc1)C3`, the Potency result is “inactive”. The entry for `CCOC(=O)CN1C(=O)N[C@@H](c2cccc(C(F)(F)F)c2)C(C(=O)OC)=C1C` is “inactive”; for `COc1ccc(O[C@H]2C=C[C@@H](c3ccccc3)O[C@H]2COC(=O)CCC(C)=NO[C@H](C)c2cn([C@H](CO)Cc3ccccc3)nn2)cc1` it is “inactive”. The entry for `CC1(OC(=O)CCc2ccccc2)C(=O)C=C2C=C(c3ccc(C#N)cc3)N(CCc3c[nH]c4ccccc34)C=C2C1=O` (stereo not given) is “inactive”; for `COc1ccc2c(c1)O[C@@H](c1cccc(C(F)(F)F)c1)[C@H](OC(=O)N[C@H]1CCCc3ccccc31)C2=O` it is “inactive”. The entry for `COC(=O)C1=C(C(=O)OC)[C@@H]2N(C)c3ccc(OC)cc3[C@@]23C[C@@H](C(=O)OC)N(C(C)=O)C3=N1` is “inactive”; for `CCCCS(=O)(=O)N1C2=NC(C(=O)OC)=C(C(=O)OC)[C@@H]3N(C)c4ccc(OC)cc4[C@]23C[C@H]1C(=O)OC` it is “inactive”. With `COC(=O)C1(C(=O)OC)CC(CO)C(=O)[C@@H]1c1ccccc1` (stereo not given in full), the Potency entry is “inactive”. The entry for `COC(=O)C1=C(C(=O)OC)[C@@H]2Nc3ccccc3[C@@]23C[C@@H](C(=O)OC)N(S(=O)(=O)c2ccc(C(F)(F)F)cc2)C3=N1` is “inactive”; for `COC(=O)CCCC1=CC2=C(c3ccccc3)C(=O)C(C)(OC(=O)C3CCCC3)C(=O)C2=CN1CC(C)C` (stereo not given) it is “inactive”. In the case of `COC(=O)[C@@H]1CC[C@H](C)[C@@H](c2ccc(C)cc2)N1C(=O)c1ccc(C=NO[C@@H](C)c2cc(-c3c(C)cc(C)cc3C)no2)cc1`, the Potency was 1.69 µM (active). Turning to `COC(=O)C1=C(C(=O)OC)[C@@H]2N(Cc3ccccc3)c3ccccc3[C@@]23C[C@@H](C(=O)OC)N(S(=O)(=O)c2ccc(C(F)(F)F)cc2)C3=N1`, the Potency is 0.536 µM (active). The entry for `CCN1C(=O)N[C@@H](c2cccs2)C(C(=O)OC)=C1C` is “inactive”.

For the compound `CCOC(=O)CN1C(=O)N[C@@H](c2cccc(C(F)(F)F)c2)[C@H](C(=O)OC)[C@H]1C`, the Potency entry was “inactive”. The entry for `COC/C=C/C1=CC2=CC(=O)C(C)(OC(=O)c3cnc4ccccc4n3)C(=O)C2=CN1C1CCCC1` (stereo not given) is “inactive”; for `C/C=C/C1=Cc2ccccc2C(CC(=O)OC)N1C(=O)OC` (stereo not given) it is “inactive”. The entry for `CCCCc1nc2c(c3c1C[C@H](C)OC3)CN(C(=O)NCCCC(=O)OCC)CC2` is “inactive”. Under `CC[C@@H](C)CN1C(=O)N[C@@H](c2ccccc2)C(C(C)=O)=C1C` stands “inactive”; under `CCCCC1=CC2=CC(=O)C(C)(OC(=O)CC)C(=O)C2=CN1Cc1ccc2c(c1)OCO2` (stereo not given), “inactive”.

For `CCCCn1c(C)cc2c(c1=O)[C@H]1O[C@](c3ccsc3)(Cc3ccccc31)O2`, the Potency result is “inactive”.
